Assay [1] can be described thus: qHTS for Inhibitors of Plasmodium falciparum (DD2) proliferation (AID 504314).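 Note: parasite DNA measured by SYBR Green fluorescence after red cell lysis; plate controls were DMSO vehicle for no effect and artemisinin wells for full effect.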 In outline:
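P. falciparum Dd2 is grown in erythrocytes with test compound for 72 h at 37C under 5% CO2. Growth is scored by SYBR Green I fluorescence after detergent lysis, relative to artemisinin (0.29 uM) and DMSO controls.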
On the technique in general: qHTS replaces the single test concentration by a dilution series.

Assay [2] can be described thus: qHTS for Inhibitors of Plasmodium falciparum (7G8) proliferation (AID 504316).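 For activity change, negative = inhibition: series mostly up to about 6.7 µM; 0% = DMSO vehicle and -100% = 0.29 µM artemisinin full kill.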 Note: nearly all actives have a fitted effect of over 65% in size. Note: potency is the fitted concentration of half-maximal effect. An outline of the steps: (§1)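 Parasite growth measured as SYBR Green DNA fluorescence (ex 485, em 535 nm) after overnight lysis following 72 h culture at 37 °C, 0.3% parasitemia, 2.5% hematocrit. Values normalized against DMSO and 0.29 uM artemisinin controls, with plate-stack correction.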

Assay [3] in a line: qHTS for Inhibitors of Plasmodium falciparum (HB3) proliferation (AID 504318).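 Note: 0% = DMSO vehicle and -100% = artemisinin control; nearly all actives have a fitted effect of over 60% in size.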 An outline of the steps: as §1
The nature of assay [4]: qHTS for Inhibitors of Plasmodium falciparum (CP250) proliferation (AID 504320).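 Note: plate controls were DMSO vehicle for no effect and 0.29 µM artemisinin control for full effect.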 An outline of the steps: as §1
Assay [5] concerns the target Atrial natriuretic peptide receptor 1 (Homo sapiens) (UniProt P16066). The assay can be described thus: Natriuretic polypeptide receptor (hNpr1) antagonism - Pilot CMLD screen (AID 1347052; calls by dose curve;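 note: HEK293 cells with hNpr1 stimulated by hNppA peptide at 0.1 nM; cGMP level read as GloSensor luciferase luminescence after agonist stimulation; series mostly up to about 9.2 µM; % is set by controls: 0 for no effect and ±100 for the full control effect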).
Assay [6] addresses Cytochrome P450 3A4 (Homo sapiens) (UniProt P08684). The assay can be described thus: qHTS Assay for Inhibitors and Substrates of Cytochrome P450 3A4 (AID 884). Note: series mostly up to about 57 µM; % is set by controls: 0 for no effect and ±100 for the full control effect; nearly all actives have a fitted effect of over 50% in size. In outline: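 Luminescent readout of luciferin produced by CYP3A4 (20 nM) dealkylation of Luciferin-PPXE, 25 uM (its KM). NADPH-driven reaction ran 60 min at RT after 10 min compound preincubation; data scaled to 57 uM ketoconazole as 100% inhibition.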

In assay [7] the target is Cytochrome P450 2D6 (Homo sapiens) (UniProt P10635). As to the kind of experiment: qHTS Assay for Inhibitors and Substrates of Cytochrome P450 2D6 (AID 891).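 Note: luciferin methyl ether substrate demethylated by CYP2D6 with NADPH regeneration; % is set by controls: 0 for no effect and ±100 for the full control effect; nearly all actives have a fitted effect of over 60% in size.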 An outline of the steps: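 Luminescent read-out of luciferin formed by 5 nM human CYP2D6 demethylating 30 uM Luciferin-ME EGE (Km level) over 60 min at room temperature after NADPH regeneration addition. Data normalized to full inhibition by 1.43 uM quinidine.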

Assay [8] deals with Cytochrome P450 2C19 (Homo sapiens) (UniProt P33261). The assay can be described thus: qHTS Assay for Inhibitors and Substrates of Cytochrome P450 2C19 (AID 899). Note: potency is the fitted concentration of half-maximal effect; nearly all actives have a fitted effect of over 60% in size. In outline: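 Reactions contain 5nM enzyme, 10uM Luciferin-H EGE (KM) and 50mM KPO4; compound preincubates 10 min at 37C, NADPH regeneration starts turnover for 60 min. Luminescence after detection reagent gives activity.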

Inconclusive results are not listed. A number with no mark means an inactive call. The source made the active and inactive calls. Unless noted, calls come from the whole dose curve; as a rule, active = well fitted curve in the direction sought with a large enough effect; inconclusive = small, poorly fitted or top-dose-only effect, or another doubt; inactive = no such curve, though single readings can be large; an effect the other way counts as inactive or inconclusive.

The record followed here is PubChem BioAssay (NCATS).

Chain of Atrial natriuretic peptide receptor 1 (Homo sapiens) (P16066 whole entry, looked up): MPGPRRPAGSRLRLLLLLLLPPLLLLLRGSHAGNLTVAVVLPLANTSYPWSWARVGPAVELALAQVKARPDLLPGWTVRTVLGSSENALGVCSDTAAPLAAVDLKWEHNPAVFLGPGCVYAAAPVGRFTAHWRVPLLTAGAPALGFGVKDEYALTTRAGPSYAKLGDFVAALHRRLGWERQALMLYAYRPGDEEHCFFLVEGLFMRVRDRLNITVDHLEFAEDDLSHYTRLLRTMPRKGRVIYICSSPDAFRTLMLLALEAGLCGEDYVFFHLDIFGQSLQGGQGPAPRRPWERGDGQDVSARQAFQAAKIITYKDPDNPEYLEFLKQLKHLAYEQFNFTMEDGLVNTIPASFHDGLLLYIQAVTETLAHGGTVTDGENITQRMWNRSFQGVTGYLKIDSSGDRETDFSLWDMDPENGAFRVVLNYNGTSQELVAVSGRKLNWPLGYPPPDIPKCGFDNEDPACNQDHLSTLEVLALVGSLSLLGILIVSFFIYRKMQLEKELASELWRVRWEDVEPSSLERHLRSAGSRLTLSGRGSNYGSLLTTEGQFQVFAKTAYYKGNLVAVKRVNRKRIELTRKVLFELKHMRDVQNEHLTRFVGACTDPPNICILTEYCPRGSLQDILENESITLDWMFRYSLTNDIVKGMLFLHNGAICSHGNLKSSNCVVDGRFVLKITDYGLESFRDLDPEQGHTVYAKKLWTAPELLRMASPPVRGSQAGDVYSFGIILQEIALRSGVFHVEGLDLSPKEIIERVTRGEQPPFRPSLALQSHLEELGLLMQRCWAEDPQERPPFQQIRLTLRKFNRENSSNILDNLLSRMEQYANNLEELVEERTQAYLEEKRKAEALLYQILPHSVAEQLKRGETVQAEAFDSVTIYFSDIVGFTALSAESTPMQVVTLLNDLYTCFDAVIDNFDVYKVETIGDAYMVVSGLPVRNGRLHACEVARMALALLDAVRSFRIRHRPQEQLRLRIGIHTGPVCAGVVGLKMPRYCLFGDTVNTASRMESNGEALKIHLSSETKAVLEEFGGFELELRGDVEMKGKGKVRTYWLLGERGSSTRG
Chain of Cytochrome P450 2C19 (Homo sapiens) (P33261 whole entry, looked up): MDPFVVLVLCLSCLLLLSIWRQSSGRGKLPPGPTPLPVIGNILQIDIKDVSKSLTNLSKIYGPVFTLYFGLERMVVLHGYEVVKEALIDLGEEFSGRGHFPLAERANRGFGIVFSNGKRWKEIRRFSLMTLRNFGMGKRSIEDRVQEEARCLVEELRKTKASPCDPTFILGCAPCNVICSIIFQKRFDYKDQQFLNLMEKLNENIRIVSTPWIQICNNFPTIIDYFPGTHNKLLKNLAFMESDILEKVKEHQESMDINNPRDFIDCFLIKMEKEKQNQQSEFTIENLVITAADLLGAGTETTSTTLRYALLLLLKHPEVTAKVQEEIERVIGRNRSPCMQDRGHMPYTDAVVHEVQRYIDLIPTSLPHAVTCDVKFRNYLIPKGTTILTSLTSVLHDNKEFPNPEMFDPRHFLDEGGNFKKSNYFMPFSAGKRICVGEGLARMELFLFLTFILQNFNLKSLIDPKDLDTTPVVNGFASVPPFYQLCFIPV
Chain of Cytochrome P450 3A4 (Homo sapiens) (P08684 whole entry, looked up): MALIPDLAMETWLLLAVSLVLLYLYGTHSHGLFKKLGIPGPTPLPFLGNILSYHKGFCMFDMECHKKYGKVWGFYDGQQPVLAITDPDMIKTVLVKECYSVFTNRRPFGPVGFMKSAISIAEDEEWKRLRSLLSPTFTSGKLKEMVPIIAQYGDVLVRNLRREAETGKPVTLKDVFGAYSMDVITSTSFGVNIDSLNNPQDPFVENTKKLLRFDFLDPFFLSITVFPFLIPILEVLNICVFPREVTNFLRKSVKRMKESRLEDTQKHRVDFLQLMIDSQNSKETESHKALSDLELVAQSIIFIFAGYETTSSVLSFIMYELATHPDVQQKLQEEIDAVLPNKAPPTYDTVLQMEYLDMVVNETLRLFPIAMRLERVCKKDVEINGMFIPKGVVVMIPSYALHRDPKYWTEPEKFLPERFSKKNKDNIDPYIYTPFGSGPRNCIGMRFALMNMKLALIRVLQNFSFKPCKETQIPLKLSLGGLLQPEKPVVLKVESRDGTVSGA
Chain of Cytochrome P450 2D6 (Homo sapiens) (P10635 whole entry, looked up): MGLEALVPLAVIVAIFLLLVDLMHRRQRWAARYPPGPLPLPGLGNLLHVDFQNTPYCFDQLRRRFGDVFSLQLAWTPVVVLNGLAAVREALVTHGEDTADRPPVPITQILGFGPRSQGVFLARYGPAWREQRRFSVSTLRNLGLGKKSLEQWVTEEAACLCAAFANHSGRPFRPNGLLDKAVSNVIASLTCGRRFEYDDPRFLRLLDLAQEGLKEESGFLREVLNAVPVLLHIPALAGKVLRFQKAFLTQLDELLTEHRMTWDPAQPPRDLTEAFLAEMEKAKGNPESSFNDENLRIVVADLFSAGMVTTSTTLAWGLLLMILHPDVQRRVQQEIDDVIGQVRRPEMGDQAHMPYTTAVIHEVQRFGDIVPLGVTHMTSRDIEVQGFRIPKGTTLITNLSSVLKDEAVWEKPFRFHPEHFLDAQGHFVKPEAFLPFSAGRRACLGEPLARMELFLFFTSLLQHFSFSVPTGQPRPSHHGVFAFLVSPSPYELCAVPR

In the case of `CCCCC1=CC2=CC(=O)C(C)(O)C(=O)C2=CO1` (stereo unspecified), the Potency result in assay [1], in assay [2], in assay [3], in assay [4] and in assay [5] was “inactive” in each case.

In the case of `CC(CCC(=O)OC[C@H]1O[C@H](C#Cc2ccccc2)C=C[C@H]1Oc1ccc(C)cc1)=NO[C@@H](C)c1cn([C@H](CO)Cc2ccccc2)nn1`, the Potency entry in assay [1], in assay [2], in assay [3], in assay [4] and in assay [5] was “inactive” each time.

For `CCC=CCCC(OC(=O)c1ccc(Br)cc1)C1=CCCCC1=O` (stereo unspecified), the Potency result in assay [1], in assay [2], in assay [3], in assay [4] and in assay [5] was “inactive” each time.

In the case of `COCCN1C(=O)NC(c2cccc(F)c2)C(C(=O)OC)=C1C` (stereo unspecified), the Potency result in assay [1], in assay [2], in assay [3], in assay [4] and in assay [5] was “inactive” each time.

In the case of `CCN1C(=O)NC(CCc2ccccc2)C(C(C)=O)=C1C` (stereo unspecified), the Potency result in assay [1], in assay [2], in assay [3], in assay [4] and in assay [5] was “inactive” in each case.

Consider `CCCCc1nc2c(c3c1C[C@H](C)OC3)CN(C(=O)C1CCCCC1)CC2`, for which the activity, negative = inhibition in assay [1] is -0.437% [at 1.12 µM]. For the same compound, the Potency entry in assay [2], in assay [3], in assay [4] and in assay [5] was “inactive” in each case.

For the compound `O=C(NN=C1C[C@@H](O)[C@H](O)[C@H]2[C@@H]3C(=O)N(C4CCCCC4)C(=O)[C@@H]3CC[C@H]12)OCc1ccccc1`, the Potency result in assay [1], in assay [2], in assay [3], in assay [4] and in assay [5] was “inactive” throughout.

For `COC(=O)CC(Oc1c(C)n(C)c2ccccc2c1=O)c1ccccc1` (stereo unspecified), the Potency entry in assay [1], in assay [2], in assay [3], in assay [4] and in assay [5] was “inactive” each time.

On to `C#CCCCON=C1C[C@@H](O)[C@H](O)[C@H]2[C@@H]3C(=O)N(c4ccc(F)cc4F)C(=O)[C@@H]3CC[C@H]12`, for which the Potency result in assay [1], in assay [2], in assay [3], in assay [4] and in assay [5] was “inactive” in each case.

With `C=C1CN2C(=NC(c3ccccc3)C(C(=O)OC)=C2C)O1` (stereo unspecified), the Potency entry in assay [1], in assay [2], in assay [3], in assay [4] and in assay [5] was “inactive” in each case.

Consider `C[C@@H]1CC[C@H]2C(=O)O[C@@H](Cc3ccccc3)CN2[C@@H]1c1ccc(Br)cc1`, for which the Potency entry in assay [1], in assay [2], in assay [3], in assay [4] and in assay [5] was “inactive” throughout.

As to `CCN(CCNC(=O)[C@H]1C=C(OC)C(=O)C[C@H](c2ccccc2)[C@@H]1C)C(C)=O`, the Potency entry in assay [1], in assay [2], in assay [3], in assay [4] and in assay [5] was “inactive” each time.

As to `C=CCN1c2ccccc2[C@]23CCC(=O)N(CC4CC4)C2=NC(C(=O)OC)=C(C(=O)OC)[C@H]13`, the Potency result in assay [1], in assay [2], in assay [3], in assay [4] and in assay [5] was “inactive” throughout.

Turning to `CC1=CC[C@@H](C)O[C@@]2(C1)C(=O)Nc1ccccc12`, the Potency entry in assay [1], in assay [2], in assay [3], in assay [4] and in assay [5] was “inactive” in each case.

For `Cc1ccc(O[C@@H]2[C@H](O)CO[C@H]2C=CC#Cc2ccc(C(C)(C)C)cc2)cc1`, the Potency result in assay [1], in assay [2], in assay [3], in assay [4] and in assay [5] was “inactive” throughout.

Turning to `CC1=CC[C@@H](COc2ccccc2)O[C@@]2(C1)C(=O)Nc1cccc(Br)c12`, the Potency result in assay [1], in assay [2], in assay [3], in assay [4] and in assay [5] was “inactive” in each case.

For the compound `COc1cccc([C@H]2Oc3ccc(OC)cc3C(=NO[C@@H](C)c3cc(-c4c(C)cc(C)cc4C)no3)[C@H]2O)c1`, the Potency result in assay [1], in assay [2], in assay [3], in assay [4] and in assay [5] was “inactive” in each case.

On to `C=CCOC(=O)NC(c1ccc(F)c(F)c1)C(C(=O)CCl)C(=O)OC` (stereo unspecified), for which the Potency result in assay [1], in assay [2], in assay [3], in assay [4] and in assay [5] was “inactive” throughout.

As for `CCOC(=O)CN1C(=O)NC(c2ccccc2)C(C(C)=O)=C1C` (stereo unspecified), the Potency result in assay [1], in assay [2], in assay [3], in assay [4] and in assay [5] was “inactive” in each case.

For the compound `COCCN1C(=O)N[C@@H](c2cccc(C(F)(F)F)c2)[C@H](C(=O)OC)[C@H]1C`, the Potency result in assay [1], in assay [2], in assay [3], in assay [4] and in assay [5] was “inactive” in each case.

For the compound `COC(=O)N[C@H](C[N+](=O)[O-])C(C)(C)C`, the Potency result in assay [1], in assay [2], in assay [3], in assay [4] and in assay [5] was “inactive” each time.

As to `CCOC(=O)CN1C(=O)N(CC)C(C)=C(C(=O)OC)C1c1ccccc1` (stereo unspecified), the Potency result in assay [1], in assay [2], in assay [3], in assay [4] and in assay [5] was “inactive” in each case.

On to `CCC(=O)OC1(C)C(=O)C=C2C=C(c3ccc(C#N)cc3)OC=C2C1=O` (stereo unspecified), for which the Potency entry in assay [1], in assay [2], in assay [3], in assay [4] and in assay [5] was “inactive” throughout.

As for `Cc1cc(O)cc(O)c1C(=O)OC1(C)C(=O)C=C2C=C(C=CC(=O)O)OC=C2C1=O` (stereo unspecified), the Potency entry in assay [1], in assay [2], in assay [4] and in assay [5] was “inactive” in each case.

Take `CCCCc1cc2c(cn1)=C(OC(=O)c1ccco1)C(C)(OC(=O)CC)C(=O)C=2` (stereo unspecified): in assay [1], the activity, negative = inhibition was 5.3% [at 1.12 µM]. Also, the Potency in assay [2] is 1510 nM (active). Moreover, the Potency entry in assay [4] and in assay [5] was “inactive” each time.

Turning to `CC(=O)c1ccc(OCc2ccccc2)c(C)c1O`, the activity change, negative = inhibition in assay [6] was -20.5% [at 11.4 µM]; in assay [7], -4.53% [at 11.4 µM]. Besides, the Potency in assay [8] was 50.1 nM (active). The Potency entry in assay [1], in assay [2], in assay [3], in assay [4] and in assay [5] was “inactive” each time.
